An excerpt weighted towards active compounds, which were near 9.4% of everything screened.
ELG1 repair inh: qHTS screen for small molecules that inhibit ELG1-dependent DNA repair in human embryonic kidney (HEK293T) cells expressing luciferase-tagged ELG1; AID 504467, 2011; HEK293T ELG1-luciferase reporter, luminescence, 16 h; DNA damage induced by 5-fluorouridine; actives 2.3% (n = 330,000); Potency, µM (top dose mostly 46.1 µM), inactives show at the top dose activity change, negative = inhibition, hits mostly inhibitors; further: on the % scale 0 is the no-effect control and ±100 the full control effect; nearly all actives have a fitted effect of over 55% in size
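Luminescence from the luciferase reporter, measured 30 min after ONE-Glo reagent at room temperature, was the read-out. Beforehand, 2,000 cells per well were exposed for 16 hr at 37 °C to 5-fluorouridine together with compound or vehicle.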
ELG1 genotoxic: qHTS screen for small molecules that induce genotoxicity in human embryonic kidney (HEK293T) cells expressing luciferase-tagged ELG1; Potency, µM (titrated, usually from 46 µM), for the others: at the top dose activity change, positive = activation, usual class: activators; HEK293T ELG1-luciferase reporter, luminescence, 16 h; actives 1.3% (n = 330,000); further: % of control where 0% means no effect; nearly all actives have a fitted effect of over 60% in size
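Step 1: seed 2,000 HEK293T ELG1-luciferase cells per well. Step 2: add compound or DMSO, incubate 16 hr at 37 °C. Step 3: ONE-Glo, 30 min at room temperature, read luminescence.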
FLuc counter: qHTS profiling assay for firefly luciferase inhibitor/activator using purifed enzyme and Km concentrations of substrates (counterscreen for miR-21 project); purified FLuc, Km substrates, luminescence inhibition; Luciferin 4-monooxygenase (Photinus pyralis), P08659; Potency, µM (highest dose often 57.5 µM), for the others: at the top dose activity change, negative = inhibition, actives largely listed as inhibitors; AID 588342, 2011; actives 6.9% (n = 360,000);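 further: plate controls were vehicle for no effect and reference inhibitor for full effect; nearly all actives have a fitted effect of over 55% in size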
Target sequence (P08659 whole entry, looked up): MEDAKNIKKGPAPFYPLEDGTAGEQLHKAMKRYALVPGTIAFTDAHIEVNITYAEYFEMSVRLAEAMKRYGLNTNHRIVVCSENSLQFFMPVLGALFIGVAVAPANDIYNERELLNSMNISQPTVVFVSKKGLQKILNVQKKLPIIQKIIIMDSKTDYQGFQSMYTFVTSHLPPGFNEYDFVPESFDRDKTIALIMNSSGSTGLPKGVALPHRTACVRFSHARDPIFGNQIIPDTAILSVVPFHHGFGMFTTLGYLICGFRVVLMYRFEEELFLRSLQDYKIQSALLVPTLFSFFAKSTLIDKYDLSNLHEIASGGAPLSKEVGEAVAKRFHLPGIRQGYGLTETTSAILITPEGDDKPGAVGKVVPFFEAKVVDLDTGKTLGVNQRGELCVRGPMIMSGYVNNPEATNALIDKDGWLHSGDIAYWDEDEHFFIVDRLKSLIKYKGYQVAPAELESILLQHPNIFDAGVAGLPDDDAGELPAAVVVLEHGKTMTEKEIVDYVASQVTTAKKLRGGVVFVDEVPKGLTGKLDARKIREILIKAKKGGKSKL
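Purified P. pyralis luciferase, 10 nM final, with Km-level 10 uM D-luciferin and 10 uM ATP in 50 mM Tris acetate pH 7.5, 10 mM Mg acetate, 0.01% Tween-20, 0.05% BSA; 6-point qHTS titration about 60 µM downward; luminescence read.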
NPC1 prom act: qHTS Assay for NPC1 Promoter Activators | Huh7 NPC1 promoter luciferase reporter, 24 h | Potency, µM (titrated, usually from 9.22 µM), for inactives: top-dose activation, most hits filed as activators | actives 2.4% (n = 320,000) | AID 485313, 2010; further: % of control where 0% means no effect; nearly all actives have a fitted effect of over 60% in size
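Quantitative HTS used a cell-based reporter: Huh7 cells stably bearing the NPC1 promoter upstream of luciferase were treated with compounds for 24 h, and promoter activation was read as luminescence.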
Rab9 promoter act: qHTS Assay for Rab9 Promoter Activators | actives 2.8% (n = 320,000) | Huh7 Rab9 promoter-luciferase reporter, luminescence, 24 h | Potency, µM (series often up to 9.22 µM), for inactives: at the highest dose activation, negative = inhibition, usual class: activators | AID 485297, 2010; further: % of control where 0% means no effect; nearly all actives have a fitted effect of over 60% in size
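Promoter activation is measured as luciferase luminescence in Huh7 cells stably transfected with a Rab9 promoter–luciferase construct, following 24 h compound exposure at 37 °C and 10 min reagent incubation at ambient temperature.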
SMN2 splice enh: qHTS Assay for Enhancers of SMN2 Splice Variant Expression; HEK293 SMN2-luciferase splicing reporter, luminescence, 30-36 h; Potency, µM (top dose mostly 46.1 µM), for inactives: top-dose activity change, positive = activation, most hits filed as activators; actives 2.8% (n = 210,000); AID 1458, 2008; further: % of control where 0% means no effect; nearly all actives have a fitted effect of over 55% in size
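HEK293 cells carry an SMN2 […]–luciferase reporter in which exon 7 inclusion puts luciferase in frame. Cells were plated 10-12 h before compound addition, then incubated 30-36 h at 37C. ONE-Glo luminescence was read; sodium butyrate at 4.5 mM final served as control.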
Active calls of the source: *; u = inconclusive; x = no result shown; [ ] = dose if it differs, or a comment. The call rests on the fitted dose curve; in most records, active means well fitted curve in the direction sought with a large enough effect; inconclusive means small, poorly fitted or top-dose-only effect, or another doubt; inactive means no such curve, though single readings can be large; an effect the other way counts as inactive or inconclusive. Potency means the concentration at half of the fitted maximal effect.

SMILES | ELG1 repair inh | ELG1 genotoxic | FLuc counter | NPC1 prom act | Rab9 promoter act | SMN2 splice enh
CCc1ccc(OCC(=O)c2c(O)c3ccccc3oc2=O)cc1 | 5% | 4% | u | -8% | 2% | 10%
COc1cc(/C=N/NC(=O)CCn2c3ccccc3c3ccccc32)ccc1O | u | -15% | -10% | -1% | 1% | -34%
Cc1cccc(N2CCN(C(=O)CN3C(=O)COc4ccc(S(=O)(=O)N5CCC(C)CC5)cc43)CC2C)c1 (stereo not given) | x | x | -4% | x | x | -3%
COc1ccc(-c2nn(-c3ccccc3)cc2/C=C(\CC(=O)O)c2nc3ccccc3s2)cc1OC | 1% | 2% | 9.5µM* | 3% | -1% | -5%
N#Cc1c([N+](=O)[O-])cc([N+](=O)[O-])cc1S(=O)(=O)Cc1ccccc1 | 16µM* | -2% | u | -34% | -47% | x
CCOC(=O)Cn1cc(/C=N/N2C(=O)C3C4C=CC(C4)C3C2=O)c2ccccc21 (stereo not given) | u | 8% | 15µM* | 5% | -1% | 3%
Cc1nn(C)c2c1c(C(F)(F)F)cc(=O)n2C(C)C(=O)NCCc1ccc(Cl)cc1 (stereo not given) | x | x | -8% | x | x | x
Clc1ccccc1-c1csc(Nc2cccnc2)n1 | -5% | 8% | u | 2.8µM* | u | x
C=C(C(C)=O)C(O)c1ccco1 (stereo not given) | x | x | x | x | x | -3%
O=C(OCC1CC(c2ccccc2)=NO1)c1ccc(Cl)cc1 (stereo not given) | 5% | -1% | -10% | 1% | -6% | -1%
O=C(Nc1nnc(SCC(=O)N2CCCCC2)s1)c1ccccc1F | u | 10% | 24µM* | 12% | 17% | x
O=c1oc2ccccc2c(O)c1C=Nc1cccnc1 | -3% | -8% | 9.5µM* | -7% | -12% | -2%
C[C@H](CO)N1C[C@H](C)[C@@H](CN(C)Cc2ccc(-c3ccccc3)cc2)Oc2c(NC(=O)Nc3ccc4c(c3)OCO4)cccc2C1=O | 23µM* | -8% | x | x | x | x
Cn1cnc(S(=O)(=O)N2CCC(C(=O)N3CCN(c4ccc(Cl)cc4)CC3)CC2)c1 | x | x | -4% | x | x | x
O=S(=O)(c1ccccc1)c1nc(-c2ccccc2F)oc1N1CCOCC1 | x | x | -15% | x | x | 1%
COc1ccc(CCNC(=O)CCCn2c(=O)c3ccccc3n(CC(=O)Nc3ccccc3C)c2=O)cc1OC | x | x | -2% | x | x | 4%
O=C(Nc1ccon1)c1sc2cc(F)ccc2c1Cl | u | u | u | 3.2µM* | 2.5µM* | 22µM*
O=C(OCc1nc2ccccc2s1)c1cc2ccccc2oc1=O | u | u | 19µM* | 11% | 4% | -2%
O=C(Oc1ccc2c(c1)C(=O)c1ccccc1CO2)c1ccccc1 | u | u | 21µM* | 1% | 14% | -7%
COc1ccc(-c2cc(C(=O)NCc3ccc(F)cc3)no2)cc1 | x | x | 1% | x | x | -1%
Cc1cccc(-c2ncc(S(=O)(=O)C(C)(C)C)c(N)n2)c1 | u | 11% | u | 4µM* | 3.2µM* | x
CCOC(=O)C1CCCN(C(=O)c2ccc(NC(=O)c3nsc4ccccc34)cc2)C1 (stereo not given) | x | x | 12µM* | x | x | x
Cc1cc(C)cc(NC(=O)CN2C(=O)NC(C)(c3ccccc3)C2=O)c1 (stereo not given) | 4% | 2% | -20% | -6% | 12% | -11%
Cc1cccc(C(c2sc3nc(-c4ccco4)nn3c2O)N2CCN(Cc3ccccc3)CC2)c1 (stereo not given) | x | x | -19% | x | x | x
Cc1ccnc(NC(=O)/C=C/c2ccccc2Cl)c1 | u | u | 0.6µM* | 0.71µM* | 1.1µM* | 1.3µM*
SMILES | ELG1 repair inh | ELG1 genotoxic | FLuc counter | NPC1 prom act | Rab9 promoter act | SMN2 splice enh
COc1cccc(OC)c1C(=O)Nc1nnc(-c2ccc(F)cc2)s1 | -5% | 2% | -27% | 1% | 11% | x
COc1cc(OC)cc(-c2nc(-c3ccccc3)no2)c1 | u | u | -14%[2.3 µM] | u | u | 22µM*
COc1ccc(-n2c(SCC(=O)Nc3sc4c(c3C#N)CCCC4)nnc2-c2ccccc2OC)cc1 | 26µM* | -2% | 0% | 1% | -3% | -16%
COc1ccccc1CNC(=O)CCCn1c(=O)c2cccn2c2ccccc21 | x | x | 0% | x | x | x
CC1CCCC(C)N1C(=O)CSc1nnc(-c2cccs2)o1 (stereo not given) | u | u | 12µM* | 1.1µM* | 1.6µM* | 11µM*
CC1Cc2ccccc2N1C(=O)CSc1nc2ccc(NC(=O)COc3ccccc3)cc2s1 (stereo not given) | x | x | 0% | x | x | x
CCCn1c(=O)c2c(nc3n2CCN3Cc2ccco2)n(C)c1=O | u | -3% | -1% | 1% | -2% | -17%
Cc1ccc(NC(=O)c2ccccc2F)cc1S(=O)(=O)N1CCCCCC1 | u | -9% | -17% | 1% | -12% | -15%
CCc1cccc(C)c1NC(=O)c1cc(S(=O)(=O)N2CCOCC2)cn1C | x | x | -1% | x | x | x
O=C(O)c1cc(C(=O)O)nc(C(=O)O)c1 | x | x | x | x | x | -3%[9.22 µM]
O=C(CSc1nc(-c2ccc(F)cc2)cs1)N1CCOCC1 | u | 18µM* | u | 29% | u | 62%
COc1ccc(CCNC(=O)Cn2ncc3c(C)n(Cc4ccccc4F)c(C)c3c2=O)cc1OC | x | x | -10% | x | x | 4%
COc1ccc(NC(=O)Cn2c(=O)n(-c3ccccc3)c(=O)c3c4c(sc32)CCCC4)cc1 | x | x | 1% | x | x | -1%
CC(=O)c1c(C)[nH]c(C(=O)Nc2nc(-c3ccc(Cl)cc3)cs2)c1C | u | -13% | -7% | -2% | -3% | -45%
COCC(C)NC(=O)c1noc2c1CCc1cc(OC)ccc1-2 (stereo not given) | u | u | 13µM* | 3.2µM* | 2.5µM* | 10µM*
CCc1ccc(NC(=O)c2cc(CC(C)C)on2)cc1 | u | 16µM* | 2.7µM* | 26% | u | 25%
Cc1ccc(NC(=O)NNS(=O)(=O)c2ccc(Br)cc2)cc1 | -2% | 3% | -3% | -2% | -1% | 11%
Cc1cccnc1NC(=O)CNC(=O)c1cccs1 | 1% | 0% | 1% | -3% | -5% | x
CCc1cccc(NC(=O)CCN2C(=O)c3ccccc3Sc3ncccc32)c1 | x | x | -4% | x | x | x
C/C(CC(=O)Nc1ccccn1)=N\NC(=O)c1ccccc1O | u | 16µM* | 17µM* | 1% | 2% | x
CN(C)S(=O)(=O)c1cccc(C(=O)Nc2ccc(Cl)cn2)c1 | u | u | 13µM* | u | u | 6%

Bioassay records: PubChem, National Center for Advancing Translational Sciences (NCATS)
